Source: the supplement of paper PMC9694430

Assays:
Test in all cases: thermal shift delta Tm vs DMSO control; higher = stronger stabilization (binding)
Conditions in all cases: 12.5 µM; protein concentration 2 µM
[1] = tested on: LOC_OS02G45750-cb003
In short: (§1)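 Thermal shift values come from differential scanning fluorimetry on purified rice kinase domains made in E. coli, with melting temperatures obtained from Boltzmann fits. Samples of 19.5 μl held 2 μM kinase, 100 mM potassium phosphate pH 7.5, 150 mM NaCl, 10% glycerol, 5 × SYPRO Orange and compound in DMSO, and were heated from 25°C to 95°C at 0.05°C/s. Each shift is a triplicate mean relative to the DMSO-only protein sample.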

[2] = tested on: LOC_OS02G54510-cb004
In short: as §1

[3] = tested on: LOC_OS03G04050-cb001
In short: as §1

[4] = tested on: LOC_OS03G12390-cb001
In short: as §1

[5] = tested on: LOC_OS03G27990-cb004
In short: as §1

[6] = tested on: LOC_OS03G50450-cb001
In short: as §1

[7] = tested on: LOC_OS03G50810-cb003
In short: as §1

[8] = tested on: LOC_OS04G35114-cb001
In short: as §1

[9] = tested on: T1, LOC_OS04G38480-cb003
T1 sequence (whole entry): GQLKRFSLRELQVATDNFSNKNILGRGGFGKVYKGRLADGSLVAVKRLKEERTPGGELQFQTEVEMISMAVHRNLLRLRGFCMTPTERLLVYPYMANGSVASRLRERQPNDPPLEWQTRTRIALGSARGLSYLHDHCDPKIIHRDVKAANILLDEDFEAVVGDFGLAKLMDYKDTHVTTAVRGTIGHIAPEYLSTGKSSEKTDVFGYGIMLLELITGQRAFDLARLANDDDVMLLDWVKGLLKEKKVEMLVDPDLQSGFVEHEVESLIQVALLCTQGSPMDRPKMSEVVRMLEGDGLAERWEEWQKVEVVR
In short: as §1

[10] = tested on: T2, LOC_OS04G41100-cb001
T2 sequence (whole entry): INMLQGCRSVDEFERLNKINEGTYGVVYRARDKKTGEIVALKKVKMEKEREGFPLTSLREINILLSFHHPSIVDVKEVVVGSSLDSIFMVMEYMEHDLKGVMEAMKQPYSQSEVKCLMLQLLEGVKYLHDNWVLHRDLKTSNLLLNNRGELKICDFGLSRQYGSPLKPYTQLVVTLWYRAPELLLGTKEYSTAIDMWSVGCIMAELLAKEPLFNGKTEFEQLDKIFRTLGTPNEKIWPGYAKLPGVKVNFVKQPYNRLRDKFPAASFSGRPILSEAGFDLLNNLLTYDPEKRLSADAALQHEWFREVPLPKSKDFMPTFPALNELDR
In short: as §1
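Note: purified Escherichia coli-expressed rice kinase domain construct.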

Compound | thermal shift delta Tm [1] [°C] | thermal shift delta Tm [2] [°C] | thermal shift delta Tm [3] [°C] | thermal shift delta Tm [4] [°C] | thermal shift delta Tm [5] [°C] | thermal shift delta Tm [6] [°C] | thermal shift delta Tm [7] [°C] | thermal shift delta Tm [8] [°C] | thermal shift delta Tm [9] [°C] | thermal shift delta Tm [10] [°C]
C#Cc1cccc(Nc2ncnc3cc(OC)c(OCCCCCCC(=O)NO)cc23)c1 | 2.9 | 1.18 | -0.05 | 2.33 | 0.11 | 0.09 | 1.73 | 5.97 | 1.01 | 0.37
C1=N/C2=N/c3ccc(OCCN4CCCC4)c(c3)COC/C=C/COCc3cccc(c3)C(=C1)N2 [Pacritinib (SB1518)] | 8.5 | 3.05 | 0.14 | 4.32 | 4.35 | 3.76 | 7.67 | 10.9 | 3.66 | 5.39
O=C(Nc1nccs1)C(c1cc(F)ccc1O)N1Cc2ccccc2C1=O (stereo not given) | 0.19 | 0.2 | -0.02 | -0.36 | 0.06 | -0.38 | 0.01 | 0.12 | 0.41 | 0.1
CCCNC(=O)c1cn2ncnc(Nc3cc(C(=O)NC4CC4)ccc3C)c2c1C | 0.71 | 0.18 | 0.45 | -0.14 | 0.24 | 0.49 | 0.26 | 0.65 | 0.42 | 0.24
COC(=O)c1ccc2c(c1)NC(=O)/C2=C(\Nc1ccc(N(C)C(=O)CN2CCN(C)CC2)cc1)c1ccccc1 [Nintedanib (BIBF 1120)] | 2.59 | 0.74 | 0.2 | 2.83 | 1.25 | 0.03 | 2.2 | 6.69 | 0.23 | 0.7
Cc1nc(Nc2n[nH]c3c2CN(C(=O)N[C@H](CN(C)C)c2ccccc2)C3(C)C)c2sccc2n1 | 0.94 | 0.82 | 0.62 | 3.19 | 0.55 | 0.78 | 1.44 | 3.07 | 0.43 | 0.63
CC(=O)c1c(C)c2cnc(Nc3ccc(N4CCNCC4)cn3)nc2n(C2CCCC2)c1=O | 6.05 | 0.3 | 0.22 | 5.44 | 2.08 | 0.53 | 2.97 | 3.19 | 1.9 | 1.04
CCc1cccc(CC)c1NC(=O)N1Cc2[nH]nc(NC(=O)c3ccc(N4CCN(C)CC4)cc3)c2C1 | 2.47 | 0.46 | 0.29 | 4.75 | 0.09 | 0.27 | 2.53 | 4.67 | 0.61 | 0.62
C=CC(=O)Nc1cccc(Nc2nc(Nc3ccc(Oc4ccnc(C(=O)NC)c4)cc3)ncc2F)c1 | 0.72 | 1.23 | 0.77 | 2.55 | 0.98 | 1.34 | 2.61 | 2.69 | 3.42 | 0.73
O=C1NC(=O)[C@@H](c2cn3c4c(cccc24)CCC3)[C@@H]1c1c[nH]c2ccccc12 [Tivantinib (ARQ 197)] | 0.51 | 0.03 | 0.44 | -0.01 | 0.43 | 0.17 | 0.07 | 0.51 | 0.13 | 0.36
Cc1[nH]nc2ccc(-c3cncc(OC[C@@H](N)Cc4ccccc4)c3)cc12 | 2.29 | 0.14 | 0.35 | 3.08 | 0.34 | 0.59 | 1.41 | 1.06 | 0.62 | 1.9
CCc1nc(C(N)=O)c(Nc2ccc(N3CCC(N4CCN(C)CC4)CC3)c(OC)c2)nc1NC1CCOCC1 [Gilteritinib (ASP2215)] | 9.25 | 3.16 | 0.4 | 9.74 | 8.74 | 5.63 | 8.56 | 11.4 | 6.15 | 0.57
CC(C)NC(=O)C1CCC(n2c(NC(=O)c3ccc(F)cc3)nc3ccc(CN4CCC(C(C)(C)O)CC4)cc32)CC1 (stereo not given) [Belizatinib (TSR-011)] | 1.72 | 1.61 | 0.67 | 6.22 | 1.09 | 0.85 | 3.76 | 6.28 | 1.98 | 0.49
O=C(c1ccc(/C=C/c2n[nH]c3ccccc23)cc1)N1CCNCC1 | 14 | 0.61 | 0.27 | 6.79 | 6 | 4.25 | 4.42 | 8.77 | 2.61 | 0.96
COc1cccc(-n2c(=O)[nH]c3cc(Cl)n(-c4ccc(-c5cccc(OC)c5O)cc4)c3c2=O)c1 | 0.85 | 0.06 | 0.3 | 0.12 | 0.42 | 0.22 | 0.35 | 0.59 | 1.27 | 0.29
CNC(=O)c1cccc(-c2ccc3c(N4CCOC[C@@H]4C)nc(N4CCOC[C@@H]4C)nc3n2)c1 [Vistusertib (AZD2014)] | 0.21 | 0.04 | 0.18 | -0.33 | 0.11 | 0.09 | 0.06 | -0.19 | 0.96 | 0.11
CCCCNc1ncc(-c2ccc(CN3CCOCC3)cn2)c(NC2CCC(O)CC2)n1 (stereo not given) | 13.7 | 0.36 | 0.34 | 2.88 | 1.94 | 1.29 | 5.33 | 7.84 | 3.1 | 0.46
O=S(=O)(c1cccc2c(I)cccc12)N1CCCNCC1 | 0.53 | -0.05 | 0.42 | 0.16 | 0.1 | 0.19 | 0.19 | 0.11 | 2.17 | 0.44
C[C@H](Nc1ncnc2[nH]cnc12)c1cc2ccc(F)cc2nc1-c1ccccn1 | 0.75 | 0.11 | 0.38 | 0.1 | 0.16 | 0.69 | 0.49 | 0.44 | 1.43 | 0.13
O=c1ncn2nc(Sc3ccc(F)cc3F)ccc2c1-c1c(Cl)cccc1Cl | 0.54 | -0.07 | 0.23 | 0.07 | -0.01 | 0.15 | 0.34 | 0.66 | 1.17 | 0.55

Compound | thermal shift delta Tm [1] [°C] | thermal shift delta Tm [2] [°C] | thermal shift delta Tm [3] [°C] | thermal shift delta Tm [4] [°C] | thermal shift delta Tm [5] [°C] | thermal shift delta Tm [6] [°C] | thermal shift delta Tm [7] [°C] | thermal shift delta Tm [8] [°C] | thermal shift delta Tm [9] [°C] | thermal shift delta Tm [10] [°C]
FC(F)c1nc2ccccc2n1-c1nc(N2CCOCC2)nc(N2CCOCC2)n1 | 0.78 | 0.23 | 0.44 | 0.51 | 0.31 | 0.75 | 0.35 | 0.03 | 1.98 | 0.9
Cc1cnc(Nc2ccc(OCCN3CCCC3)cc2)nc1Nc1cccc(S(=O)(=O)NC(C)(C)C)c1 | 2.37 | 0.89 | 0.72 | 3.03 | 1.33 | 1.51 | 3.13 | 3.12 | 1.88 | 0.68
Cc1ccc(C(=O)Nc2ccc(Oc3cc4cnn(C)c4cc3-c3cn[nH]c3)c(F)c2)c(=O)n1-c1ccc(F)cc1 | 1.6 | 0.17 | 1.07 | 0.61 | 0.79 | 1.3 | 1.13 | 0.73 | 3.19 | 1.32
Cn1ncc(Cl)c1-c1cc(C(=O)N[C@H](CN)Cc2cccc(F)c2)sc1Cl | 0.37 | -0.08 | 0.33 | 0 | 0.16 | 0.15 | -0.04 | 0.42 | 0.52 | 0.2
N#C/C(=C\c1ccc(O)c(O)c1)C(=O)NCc1ccccc1 [AG-490 (Tyrphostin B42)] | 0.05 | 0.41 | 0.78 | 0.12 | 0.27 | -0.29 | 0.09 | -0.45 | 0.47 | 0.43
Clc1ccc(Nc2nnc(Cc3ccncc3)c3ccccc23)cc1 [Vatalanib (PTK787) 2HCl] | 0.06 | 0.03 | 0.21 | -0.24 | 0.02 | -0.09 | -0.01 | 0.3 | -0.05 | 0.49
CN(C)C/C=C/C(=O)Nc1cc2c(Nc3ccc(F)c(Cl)c3)ncnc2cc1O[C@H]1CCOC1 [Afatinib (BIBW2992) Dimaleate] | 1.42 | 0.08 | 0.35 | 2.3 | 1.68 | 0.41 | 1.38 | 5.35 | 2.08 | 0.45
Cn1ncc(Cl)c1-c1cc(C(=O)N[C@H](CN)Cc2ccc(F)c(F)c2)oc1Cl | 1.04 | -0.14 | 0.46 | 1.31 | 0.14 | 0.74 | 0.51 | 0.52 | 1.58 | 0.63
NC(=O)Nc1cc(-c2cccc(F)c2)sc1C(=O)N[C@H]1CCCNC1 | 1.81 | 1.91 | 0.72 | 2.87 | 3.23 | 3.98 | 4.12 | 2.52 | 2.65 | 0.96
COc1cc2c(Nc3ccc(NC(=O)c4ccccc4)cc3)ncnc2cc1OCCCN1CCOCC1 | 2.66 | 0.37 | 0.55 | 0.43 | 0.34 | 0.3 | 1.85 | 2.46 | 0.65 | 0.59
CC1(C)OC(=O)C=C[C@]2(C)[C@H]3CC[C@@]4(C)[C@H](c5ccoc5)OC(=O)[C@H]5O[C@]54[C@]3(C)C(=O)C[C@@H]12 [Obacunone] | 0.46 | -0.19 | 0.48 | 0.2 | 0.14 | 0.72 | 0.54 | -0.27 | 1.66 | 0.27
Cc1ccc(NC(=O)c2cccc(N(C)C)c2)cc1NC(=O)c1ccc(O)cc1 | 0.7 | 0.45 | 0.56 | 0.34 | 0.26 | 0.28 | 0.7 | 0.46 | 0.87 | 0.23
CN1CCN(Cc2ccc(-c3cnc4[nH]cc(-c5ccc6[nH]ccc6c5)c4c3)cc2)CC1 | 17.2 | 1.09 | 0.85 | 4.74 | 10.8 | 3.95 | 7.6 | 14.9 | 6.36 | 3.3
CCCCOc1c(C(=O)c2c(F)cc(C)cc2F)c[nH]c2nncc1-2 | 0.73 | 0.14 | 0.23 | 2.18 | 0.03 | -0.21 | 0.46 | 0.65 | 0.81 | 0.49
O=C(Cc1ccc(-c2ccc(OCCN3CCOCC3)cc2)cn1)NCc1ccccc1 | 0.29 | 0.08 | 0.31 | 0.07 | 0.38 | 0.47 | 0.43 | 0.43 | 0.12 | 0.27
FC(F)(F)c1ccc(Nc2nc3ccc(Oc4ccnc(-c5ncc(C(F)(F)F)[nH]5)c4)cc3[nH]2)cc1 [Raf265 derivative] | 1.97 | 0.28 | 0.92 | 1.89 | 0.72 | 1.24 | 1.68 | 0.2 | 2.16 | 1.09
C=CCc1ccc(O)c(-c2ccc(O)c(CC=C)c2)c1 [Honokiol] | -0.57 | 0.26 | 0.72 | -0.04 | 0.52 | 0.5 | 0.47 | 0.36 | 1.32 | 0.48
COc1cc2ncnc(Nc3ccc(Cl)cc3F)c2cc1OC | 2.84 | 0.95 | 0.25 | 2.87 | 0.55 | 0.36 | 1.2 | 7.37 | 1.81 | 0.5
Cc1ccc(C(=O)Nc2cccc(C(F)(F)F)c2)cc1Nc1nc(-c2cccnc2)nc2c1cnn2C | 0.71 | 1.84 | 0.36 | 1.07 | 0.25 | 0.79 | 0.32 | 0.29 | 0.47 | 0.58
C[C@H]1[C@H](C)CC[C@]2(C(=O)O)CC[C@]3(C)C(=CC[C@@H]4[C@@]5(C)C[C@@H](O)[C@H](O)[C@@](C)(CO)[C@@H]5CC[C@]43C)[C@H]12 [Asiatic Acid] | 0.12 | -0.04 | 0.11 | -0.01 | 0.08 | 0.19 | 0.31 | -0.09 | 0.96 | 0.3
